Laboratory results as given in PubChem BioAssay.
Unmarked numbers belong to inactive results. For some assays here: Measured potencies and affinities stand elsewhere. The source made the active and inactive calls. Unless noted, the rule behind the calls is not given here.

Key:
[1] = antimalarial activity against Dd2 strain (AID 2302;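 active = growth inhibition above 50% at the single 2 µM test dose, taken to imply half-maximal potency below 2 µM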;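 note: 0% = DMSO untreated growth and 100% = chloroquine plus artemisinin killed control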); details: P. falciparum Dd2 in RBCs, LDH growth readout, 72 h; at 2 µM; hits give high values
[2] = HepG2 cytotoxicity, primary screen, cytotoxicity control for P. falciparum antimalarial project, cell-based, ATP luminescence (AID 2303;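 active = inhibition above 50%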;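 note: 0% = DMSO wells and 100% = digitonin-killed cells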); details: HepG2 viability, 24-48 h, at 10 µM, hits give high values
[3] = target: L-lactate dehydrogenase (Plasmodium falciparum (isolate CDC / Honduras)) (UniProt Q27743); assay: PfLDH activity inhibition – cell lysate, 3D7 strain, counter-screen for P. falciparum growth inhibition project (AID 2304);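 note: 0% = vehicle and 100% = reference inhibitor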; details: P. falciparum 3D7 crude extract, LDH APAD/NBT absorbance; at 2 µM; hits give high values
Sequence of L-lactate dehydrogenase (Plasmodium falciparum (isolate CDC / Honduras)) (Q27743 whole entry, looked up): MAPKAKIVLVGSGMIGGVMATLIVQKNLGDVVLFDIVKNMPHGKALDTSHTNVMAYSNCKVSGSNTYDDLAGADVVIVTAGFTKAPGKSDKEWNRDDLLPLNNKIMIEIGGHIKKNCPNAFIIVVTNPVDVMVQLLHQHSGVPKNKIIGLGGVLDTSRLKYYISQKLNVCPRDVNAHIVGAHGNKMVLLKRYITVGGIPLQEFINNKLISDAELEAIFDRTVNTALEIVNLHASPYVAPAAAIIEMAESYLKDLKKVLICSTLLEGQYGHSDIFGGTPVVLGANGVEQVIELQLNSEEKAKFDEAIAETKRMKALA

[4] = inhibition of 3D7 malaria parasite growth – strain 3D7 (AID 2306);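 note: 0% = DMSO wells and 100% = chloroquine plus artemisinin control wells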; details: P. falciparum 3D7 erythrocytic growth, LDH absorbance, 72 h; at 2 µM; hits give high values
[5] = target: Calcium-dependent protein kinase 1 (Plasmodium falciparum (isolate 3D7)) (UniProt P62344); assay: PfCDPK1 kinase inhibitors, biochemical, TCAMS library (AID 1159585; cut-off not given, nearly all actives have IC50 up to about 0.98 µM;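 note: inhibitors leave more ATP so luminescence rises with inhibition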); details: recombinant PfCDPK1, Kinase-Glo ATP depletion luminescence
Sequence of Calcium-dependent protein kinase 1 (Plasmodium falciparum (isolate 3D7)) (P62344 whole entry, looked up): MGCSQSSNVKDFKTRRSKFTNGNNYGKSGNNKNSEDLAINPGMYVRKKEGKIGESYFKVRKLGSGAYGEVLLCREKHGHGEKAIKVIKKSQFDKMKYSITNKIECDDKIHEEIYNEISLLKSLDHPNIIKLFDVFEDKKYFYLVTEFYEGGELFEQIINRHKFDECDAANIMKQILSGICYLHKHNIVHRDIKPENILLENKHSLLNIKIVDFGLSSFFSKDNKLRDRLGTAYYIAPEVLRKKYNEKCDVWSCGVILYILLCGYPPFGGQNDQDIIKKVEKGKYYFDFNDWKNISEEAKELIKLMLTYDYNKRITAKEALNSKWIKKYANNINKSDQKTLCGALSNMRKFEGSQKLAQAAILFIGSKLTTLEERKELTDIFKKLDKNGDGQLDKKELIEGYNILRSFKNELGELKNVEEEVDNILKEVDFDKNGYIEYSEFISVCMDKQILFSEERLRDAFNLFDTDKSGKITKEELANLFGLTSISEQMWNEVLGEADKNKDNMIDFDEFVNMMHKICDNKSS

[6] = target: Plasmodium falciparum protein kinase 6 (PK6, PF3D7_1337100) (UniProt Q8IDW1); assay: PfPK6 kinase inhibitors, biochemical, TCAMS library (AID 1159586); details: recombinant PfPK6, Kinase-Glo ATP depletion luminescence
Sequence of Plasmodium falciparum protein kinase 6 (PK6, PF3D7_1337100) (Q8IDW1 1-305): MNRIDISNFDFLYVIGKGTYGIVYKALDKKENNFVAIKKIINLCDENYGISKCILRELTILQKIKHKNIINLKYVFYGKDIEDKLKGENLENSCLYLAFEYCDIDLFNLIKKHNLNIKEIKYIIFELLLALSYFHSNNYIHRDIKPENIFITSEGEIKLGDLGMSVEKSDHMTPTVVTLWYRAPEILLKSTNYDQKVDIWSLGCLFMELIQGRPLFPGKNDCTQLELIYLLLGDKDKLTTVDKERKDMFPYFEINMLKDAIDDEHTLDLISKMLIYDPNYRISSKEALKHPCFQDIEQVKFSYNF

[7] = target: Protein kinase 7 (PK7), Plasmodium falciparum 3D7 (PF3D7_0213400) (UniProt Q7YTF7); assay: inhibition of Plasmodium PK7 catalytic activity – biochemical, TCAMS antimalarial set, Kinase-Glo luminescence (AID 1159587); details: recombinant PfPK7, Kinase-Glo ATP depletion luminescence
Sequence of Protein kinase 7 (PK7), Plasmodium falciparum 3D7 (PF3D7_0213400) (Q7YTF7 1-343): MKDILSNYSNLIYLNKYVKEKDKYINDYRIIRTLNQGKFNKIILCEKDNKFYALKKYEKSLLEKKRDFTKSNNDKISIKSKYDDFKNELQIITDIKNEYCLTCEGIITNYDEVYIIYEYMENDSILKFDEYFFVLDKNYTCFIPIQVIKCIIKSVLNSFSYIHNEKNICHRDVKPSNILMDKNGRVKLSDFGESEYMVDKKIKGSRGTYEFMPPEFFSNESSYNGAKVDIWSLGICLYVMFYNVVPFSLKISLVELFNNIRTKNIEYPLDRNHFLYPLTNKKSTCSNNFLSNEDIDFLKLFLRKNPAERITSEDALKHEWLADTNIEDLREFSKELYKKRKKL

[8] = target: Calcium-dependent protein kinase 4 (Plasmodium falciparum (isolate 3D7)) (UniProt Q8IBS5); assay: PfCDPK4 kinase inhibitors, biochemical, TCAMS library (AID 1159588; cut-off not given, nearly all actives have IC50 up to about 0.91 µM); details: recombinant PfCDPK4, Kinase-Glo ATP depletion luminescence
Sequence of Calcium-dependent protein kinase 4 (Plasmodium falciparum (isolate 3D7)) (Q8IBS5 whole entry, looked up): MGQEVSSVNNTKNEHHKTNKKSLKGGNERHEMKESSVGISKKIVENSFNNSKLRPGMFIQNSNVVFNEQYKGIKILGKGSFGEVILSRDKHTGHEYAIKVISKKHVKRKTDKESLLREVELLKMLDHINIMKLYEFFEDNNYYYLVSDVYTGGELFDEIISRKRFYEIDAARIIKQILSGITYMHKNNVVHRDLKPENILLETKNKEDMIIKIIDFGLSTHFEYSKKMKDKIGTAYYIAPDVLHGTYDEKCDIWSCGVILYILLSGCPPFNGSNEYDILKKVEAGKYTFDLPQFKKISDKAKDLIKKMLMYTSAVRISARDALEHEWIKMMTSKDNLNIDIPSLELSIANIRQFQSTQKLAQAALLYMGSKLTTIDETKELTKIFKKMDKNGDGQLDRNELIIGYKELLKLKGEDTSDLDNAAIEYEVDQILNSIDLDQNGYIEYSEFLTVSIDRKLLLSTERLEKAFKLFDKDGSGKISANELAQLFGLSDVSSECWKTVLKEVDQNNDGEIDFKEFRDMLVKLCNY

Row | SMILES | growth inhibition [1] | inhibition [2] | inhibition [3] [%] | growth inhibition [4] | outcome [5] | outcome [6] | outcome [7] | outcome [8]
1 | O=C(NCCCN1CCC(N2CCCCC2)CC1)C1=Cc2cc(Br)ccc2OC1 | 19% | 26% | -1 | 100% (active) | inactive | inactive | inactive | inactive
2 | COC(=O)c1cccc(CNCc2ccc(-c3cccc(-c4nc5ccccc5[nH]4)c3)cc2)c1 | 46% | 5% | -3 | 101% (active) | inactive | inactive | inactive | inactive
3 | COc1ccccc1CNC(=O)c1cc(Br)cc(N2CCN(c3ccncc3)CC2)c1 | 76% (active) | 43% | 0 | 95% (active) | inactive | inactive | inactive | inactive
4 | OC(CN(Cc1ccccc1)Cc1ccccc1)Cn1c2ccc(Cl)cc2c2cc(Cl)ccc21 (stereo not given) | 95% (active) | 5% | 6 | 89% (active) | inactive | inactive | inactive | inactive
5 | Oc1c(Br)cc2oc3c(c2c1CNCc1ccccc1)CCCC3 | 74% (active) | -19% | 0 | 99% (active) | inactive | inactive | inactive | inactive
6 | COc1ccc2c(NN=Cc3ccc(F)cc3)ccnc2c1 | 99% (active) | 14% | -4 | 100% (active) | inactive | inactive | inactive | inactive
7 | O=C(Nc1ccc(Cl)cc1C(=O)Nc1cccc(F)c1)c1ccc([N+](=O)[O-])cc1 | 54% (active) | 10% | 0 | 89% (active) | inactive | inactive | inactive | inactive
8 | COc1ccc(NC(=O)c2ccc(NC(=O)c3ccc(Cl)cc3)cc2)cc1N1CCN(C)CC1 | 40% | 23% | -8 | 98% (active) | inactive | inactive | inactive | inactive
9 | O=C(Nc1cccc(-c2cccc(-c3nc4ccccc4[nH]3)c2)c1)c1cccnc1 | 14% | 12% | -3 | 95% (active) | inactive | inactive | inactive | inactive
10 | Cc1ccc(CNC(=O)c2cc3c(=O)n4ccccc4nc3n(CCCN3CCOCC3)c2=N)cc1 | 5% | 21% | -3 | 92% (active) | inactive | inactive | inactive | inactive
11 | O=C(Nc1ccc(CN2CCCCC2)cc1)c1ccc(COc2ccc([N+](=O)[O-])cc2)o1 | -3% | 12% | -1 | 86% (active) | inactive | inactive | inactive | inactive
12 | COc1ccc2nc(C)cc(NN=Cc3cccc([N+](=O)[O-])c3)c2c1 | 97% (active) | 6% | 7 | 102% (active) | inactive | inactive | inactive | inactive
13 | Cc1ccc(C2CC(c3cccs3)=NN2C(=O)c2ccc(Br)o2)cc1 (stereo not given) | 69% (active) | 11% | 0 | 99% (active) | inactive | inactive | inactive | inactive
14 | Cc1csc(-c2nonc2NC(=O)COc2ccccc2C(C)C)n1 | 85% (active) | 14% | -1 | 90% (active) | inactive | inactive | inactive | inactive
15 | CN(c1ccccc1C(=O)Nc1ccccc1Oc1ccccc1)S(=O)(=O)c1ccccc1 | 80% (active) | 2% | -2 | 90% (active) | inactive | inactive | inactive | inactive
16 | O=C(Nc1cccc(C(F)(F)F)c1)Nc1ccc(Cl)c(C(F)(F)F)c1 | 99% (active) | -4% | -6 | 99% (active) | inactive | inactive | inactive | inactive
17 | Cc1cc(N2CCOCC2)nc(Nc2ccc(NC(=O)Nc3ccc(F)cc3)cc2)n1 | 34% | 35% | -2 | 101% (active) | inactive | inactive | inactive | inactive
18 | CCOc1ccc(S(=O)(=O)N(C)c2ccc(OCC(=O)Nc3nccs3)cc2)cc1 | 4% | 8% | 3 | 95% (active) | inactive | inactive | inactive | inactive
19 | O=S(=O)(c1ccc2cc[nH]c2c1)N1CCC[C@@H]1CCN1CCC(c2c[nH]c3cnccc23)CC1 | 0% | 13% | 0 | 95% (active) | inactive | inactive | inactive | inactive
20 | Nc1nc(N)c2c(Cc3ccccc3)cccc2n1 | 3% | 68% (active) | -7 | 94% (active) | inactive | inactive | inactive | inactive

Row | SMILES | growth inhibition [1] | inhibition [2] | inhibition [3] [%] | growth inhibition [4] | outcome [5] | outcome [6] | outcome [7] | outcome [8]
21 | COc1cccc2cc(C(=O)N[C@@H](CC(C)C)C(=O)N[C@H](/C=N/NC(=O)OC(C)(C)C)CC(=O)OC(C)(C)C)oc12 | 57% (active) | 4% | 0 | 85% (active) | inactive | inactive | inactive | inactive
22 | COc1ccc(-c2ncnc(C(F)(F)F)c2-c2ccc(Cl)cc2)c(O)c1 | 22% | 1% | -4 | 100% (active) | inactive | inactive | inactive | inactive
23 | COc1ccc(-c2cnc(N)c(-c3nc4ccc(Br)cc4[nH]3)c2)cc1 | 3% | 42% | 2 | 100% (active) | inactive | inactive | inactive | inactive
24 | O=C(NC(c1ccccc1)c1ccccc1)C(c1cc2ccccc2o1)N1CCN(C(c2ccccc2)c2ccccc2)CC1 (stereo not given) | 78% (active) | -1% | -1 | 95% (active) | inactive | inactive | inactive | inactive
25 | CCNc1cc(C(=O)N[C@@H](Cc2ccccc2Cl)[C@H](O)CNC2CCCCC2)cc(N2CCCCS2(=O)=O)c1 | 97% (active) | 6% | 0 | 99% (active) | inactive | inactive | inactive | inactive
26 | CC(C)(C)c1ccc(CN2CCC(CNC(=O)c3cc(-c4ccccc4Cl)cs3)C2)cc1 (stereo not given) | 56% (active) | 33% | 1 | 101% (active) | inactive | inactive | inactive | inactive
27 | COc1ccc(CNC(=O)c2cnc3c(O)cccc3c2Nc2cccc(NC(=O)c3ccc(Cl)c(Cl)c3)c2)cc1 | 89% (active) | 54% (active) | 4 | 96% (active) | inactive | inactive | inactive | inactive
28 | Cc1cccc2[nH]c(-c3cccc(-c4ccc(NC(=O)CCc5cnc[nH]5)cc4)c3)nc12 | 92% (active) | 3% | 6 | 102% (active) | inactive | inactive | inactive | inactive
29 | Cc1onc(-c2ccccc2)c1-c1nc(NCCC(c2ccccc2)c2ccccc2)no1 | 78% (active) | -4% | -7 | 100% (active) | inactive | inactive | inactive | inactive
30 | CC(C)CNC(=O)c1cncc(-c2ccc(CNCCCc3ccccc3)cc2)c1 | 73% (active) | 28% | -6 | 101% (active) | inactive | inactive | inactive | inactive
31 | O=C(Nc1ccc(Br)cc1)N(CCN1CCOCC1)CC(O)COCc1ccc(F)cc1 (stereo not given) | 3% | 5% | -1 | 90% (active) | inactive | inactive | inactive | inactive
32 | CC(C)c1ccc(NC(=S)NN=Cc2ccccn2)cc1 | 98% (active) | 47% | -12 | 100% (active) | inactive | inactive | inactive | inactive
33 | CSc1nnc2n(Cc3ccccc3)c(=O)c3c(n12)-c1ccccc1CC31CCCCC1 | -6% | 0% | 1 | 93% (active) | inactive | inactive | inactive | inactive
34 | N#Cc1ccc2c(c1)CCN(CCC1CCC(NC(=O)c3cc4cccc(Cl)c4[nH]3)CC1)CC2 (stereo not given) | 78% (active) | 34% | 0 | 99% (active) | inactive | inactive | inactive | inactive
35 | CS(=O)(=O)c1ccc(CCNCc2ccc(-c3ccc(CN(C(=O)C4CCCC4)C4CCN(Cc5ccccc5)CC4)cc3)nc2)cc1 | 20% | 24% | -6 | 91% (active) | inactive | inactive | inactive | inactive
36 | CC(=O)c1cccc2[nH]c(C(=O)NC3CCC(CCN4CCc5ccc(C#N)cc5C4)CC3)cc12 (stereo not given) | 0% | 12% | 1 | 96% (active) | inactive | inactive | inactive | inactive
37 | COc1ccc2ccc(F)c(CC(=O)N3CCOC(CNCc4cccc(-c5ccsc5)n4)C3)c2n1 (stereo not given) | 1% | 1% | 3 | 92% (active) | inactive | inactive | inactive | inactive
38 | CCOc1cc(CC)ccc1C1CCN(CCN2CCC(CNC(=O)c3ccc(-c4ccc(C#N)cc4)cc3)CC2)CC1 | 100% (active) | 53% (active) | 5 | 89% (active) | inactive | inactive | inactive | inactive
39 | CCCCCC(=O)NCC(NCCCNc1cc(=O)c2ccccc2[nH]1)c1cc(Br)cc(Br)c1 (stereo not given) | 66% (active) | -1% | -8 | 96% (active) | inactive | inactive | inactive | inactive
40 | O=C(/C=C/c1ccc(Cl)c(Cl)c1)NCCCCCN1CCC(NC(=O)Nc2cc(Cl)cc(Cl)c2)CC1 | 5% | 98% (active) | -8 | 94% (active) | inactive | inactive | inactive | inactive
